Among all 420,000 compounds or so, about 64,000 (15%) were called active. Inconclusive results (about 27%) are left out. The call rests on the fitted dose curve; in most records, active means well fitted inhibition curve with a large enough effect; inconclusive means small, poorly fitted or top-dose-only effect; inactive means flat fitted curve, though single readings scatter. Not all results are given here. Where a call stands in place of a potency, no number is given.
Experiment: qHTS for Inhibitors of human tyrosyl-DNA phosphodiesterase 1 (TDP1): qHTS in cells in absence of CPT; further: nearly all actives have a fitted effect of over 55% in size
Conditions: DT40 Tdp1-/- hTDP1 cells, no CPT, ATP luminescence, 48 h; activity change, negative = growth inhibition: at 46.2 µM (top of the series)
Outline: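 A cellular qHTS used chicken DT40 cells lacking endogenous Tdp1 but carrying stably transfected human TDP1. Compounds were applied without camptothecin, and cell growth kinetics were judged by ATP-dependent luminescence after ≥48 hr.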
Potency means the concentration at half of the fitted maximal effect.

Structure (SMILES) | Potency
CC(=O)N1Cc2cc(C(=O)NCc3cccc(F)c3)nc(-c3cccc(C4=CCCCC4)c3)c2[C@H]1CCO | 16.4 µM (active)
Cc1nc(N2CCN(c3ccccn3)CC2)c2c(C)c(C(=O)Nc3ccc(F)cc3)sc2n1 | 20.6 µM (active)
O=C(NCc1ccc2c(c1)OCO2)c1cc(F)c(F)cc1Cl | inactive
COc1ccc(NC(=O)CSc2nnnn2-c2cccc(OC)c2)cc1 | inactive
O=C(CO/N=C/c1ccccc1O)NNC(=O)c1ccccc1Cl | 0.184 µM (active)
CC1C(=O)N(Cc2cn(Cc3ccco3)nn2)CCS(=O)(=O)N1Cc1ccc(-c2cccc(CO)c2)cc1 (stereo not given) | 9.2 µM (active)
O=C(COC(=O)c1cc([N+](=O)[O-])ccc1NCc1ccccc1)NC1CCCCC1 | inactive
CCOc1c(CNCc2ccc(C(=O)O)cc2)cccc1OC | inactive
N=c1oc2ccccc2cc1C(=O)N/N=C/c1ccccc1 | inactive
CCc1ccc(NC(=O)Cn2nnc(C(=O)NCc3ccc(OC)cc3)c2N)cc1 | inactive
CC(=O)c1ccc(NC(=O)Nc2ccc([N+](=O)[O-])cc2C)cc1 | 16.4 µM (active)
O=C(CSCc1c(F)cccc1Cl)NCC1CCCO1 (stereo not given) | inactive
COc1ccc(Nc2cc(C(=O)NCCCN(C)c3ccccc3)c3ccccc3n2)c(OC)c1 | 11.6 µM (active)
O=C(CNC(=O)c1n[nH]c2ccccc12)Nc1cc(Cl)ccc1Cl | inactive
CCN1CN(Cc2ccccc2)CNC1=S | inactive
Cc1ccc(Cl)c(OCC(=O)N2CCc3ccccc3C2)c1 | inactive
COc1ccccc1CNS(=O)(=O)CC12CCC(CC1=O)C2(C)C (stereo not given) | inactive
Cc1cc(C)c2nc(-c3cccnc3)cc(C(=O)Nc3ccc(S(=O)(=O)Nc4onc(C)c4C)cc3)c2c1 | inactive
CCOC(=O)CN1CC23C=CC(O2)C(C(=O)Nc2ccc(F)cc2)C3C1=O (stereo not given) | inactive
COC(=O)Nc1ncc(CN2CCCCC2)s1 | inactive
O=C1CCC/C(=N\NC(=O)NC2CCCCC2)C1 | inactive
CCc1c(O)nc(SCC(=O)Nc2ccccc2)n(C(C)CC)c1=O (stereo not given) | inactive
CCC(C)(C)NC(=O)/C=C/c1cc(OC)c(OC)c(S(=O)(=O)N2CCc3ccccc32)c1 | inactive
O=C(O)c1ccc(/C=N/NC(=O)c2ccc(Br)cc2)cc1 | inactive
C=CCOc1c(Br)cc(/C=N\n2nnnc2N)cc1OC | inactive
CCOc1ccc(S(=O)(=O)Nc2ccncc2)c(C)c1C | inactive
Cn1nccc1CNC(=O)c1ccnn1C | inactive

Structure (SMILES) | Potency
Cc1ccn2c(=O)c(C(=O)NCCC3=CCCCC3)c(O)nc2c1 | 20.6 µM (active)
N#Cc1ccc(CSc2ncccn2)cc1 | inactive
Cc1oc2c(c1C(=O)N1CCOCC1)C(=O)c1ccccc1C2=O | 2.59 µM (active)
CN(C)/N=C/c1cn(-c2ccccc2)nc1-c1cccnc1 | inactive
COc1ccc(O)c(/C=N/N=C/c2cccc([N+](=O)[O-])c2)c1 | inactive
Cc1ccccc1OCC(=O)Nc1ccc2c(c1)ncn2C | inactive
O=C(Cn1cc(C(F)(F)F)ccc1=O)Nc1ccc2c(c1)OCCO2 | inactive
CCc1cc2c(=O)n(-c3ccccc3)c(SCC(=O)O)nc2s1 | inactive
CCOCc1nnc(NC(=O)CCS(=O)(=O)Cc2ccccc2)s1 | 18.4 µM (active)
O=C(/C=C/c1ccc(F)cc1)Nc1cccc(S(=O)(=O)Nc2cccc(C(F)(F)F)c2)c1 | 8.2 µM (active)
Cc1cc[n+](-c2[nH]c(=O)sc2/C=N/NC(=O)c2ccccc2[O-])cc1C | inactive
CCCCc1nc(NCc2ccccc2)c(C#N)c2c1CCCC2 | inactive
COc1ccccc1N1CCN(c2ncnc3onc(-c4ccc(F)cc4)c23)CC1 | 18.4 µM (active)
OCC[C@H]1C[C@H](O)[C@@H](O)[C@]2(Cc3ccccc3CO2)O1 | inactive
CN(C(=O)c1cccc(OC2CCN(S(=O)(=O)N(C)C)CC2)c1)C1CCOC1 (stereo not given) | inactive
CC(=O)Oc1ccc(C(C)=O)c2c1OCCO2 | inactive
CC(=O)OCC(COC(C)=O)OC(C)=O | inactive
O=C(OC12CC3CC(CC(C3)C1)C2)c1ccc(NCc2cc(O)ccc2O)cc1 | 1.64 µM (active)
Cc1ncc([N+](=O)[O-])n1CCOC(=O)c1ccc(Br)cc1 | inactive
CCN(CC)Cc1cc(C(C)=O)ccc1O | inactive
O=C(Nc1ccc([N+](=O)[O-])cc1)C1(c2ccccc2)CCOCC1 | inactive
CC(=O)N1c2ccccc2CC1C(=O)N1CCN(c2ccc(F)cc2)CC1 (stereo not given) | inactive
CCOC(=O)c1ccc(NC(=O)c2c(NCc3cccs3)sc3c2CCCC3)cc1 | 20.6 µM (active)
CC(=O)N(CC(O)CO)c1c(I)c(C(=O)NCC(O)CO)c(I)c(C(=O)NCC(O)CO)c1I (stereo not given) | inactive
COCCNC(=O)c1ccc2c(c1)ncn2-c1ccc(C)c(Cl)c1 | 14.6 µM (active)
NCCCNCCCCN(CCCN)/[N+]([O-])=N/O | 13.3 µM (active)
O=C(Nc1ccc(S(=O)(=O)Nc2nccs2)cc1)c1cc(-c2ccncc2)nc2ccccc12 | inactive

Structure (SMILES) | Potency
COc1cccc(NC(=O)N2CCC(NC(=O)C(Cc3cccc(C)c3)NC(C)=O)CC2)c1 (stereo not given) | inactive
O=C(COc1coc(CN2CCN(c3ccccc3F)CC2)cc1=O)N1CCc2ccccc21 | inactive
Cc1ccc(C(=O)COC(=O)CCCC(=O)NC2CCCCC2)cc1[N+](=O)[O-] | inactive
CC(OC(=O)CN1C(=O)C2CCCCC2C1=O)C(=O)Nc1ncc(Cl)cc1Cl (stereo not given) | inactive
O=C(NCc1ccccc1)C1CCCN(c2nc3ccsc3c(=O)s2)C1 (stereo not given) | inactive
Cc1ccc(C(=O)NC(=S)Nc2ccccc2C)cc1 | inactive
O=C(COc1ccc([N+](=O)[O-])cc1)Nc1cccc(C(=O)Nc2ccccc2C(=O)O)c1 | inactive
Cc1cccc(Cn2c(SCCO)nc3c2c(=O)n(C)c(=O)n3C)c1 | 14.6 µM (active)
COc1ccc(-c2[nH]c3c(c2-c2c(-n4cccc4)n(C)c(=O)n(C)c2=O)c(=O)n(C)c(=O)n3C)cc1 | inactive
CCN(CC)C(=O)COc1coc(CN2CCN(Cc3ccccc3)CC2)cc1=O | inactive
Cc1ccc2sc(NNC(=O)c3ccc4c(c3)OCCO4)nc2c1C | inactive
Cc1ccc2nsnc2c1S(=O)(=O)N1CCCC1C(=O)O (stereo not given) | inactive
C=CCC(CC=C)(C(N)=O)c1ccccc1 | inactive
CC1CC(C)(C)CC2(C1)NC(=O)N(CC(=O)Nc1nccs1)C2=O (stereo not given) | inactive
NNC(=O)c1ccc(Cl)cc1Cl | inactive
Cc1nc(-c2ccc([N+](=O)[O-])cc2)c(-c2ccccc2)o1 | inactive
O=C1CCc2cc(S(=O)(=O)Nc3ccc(C(F)(F)F)cc3)cc3c2N1CC3 | inactive
O=C(CN1C(=O)CCC1=O)Nc1ccc(S(=O)(=O)N2CCOCC2)cc1 | inactive
O=C(Cc1ncc(C(F)(F)F)cc1Cl)Nc1cccc(Br)c1 | inactive
Cc1cc(N=Nc2ccc3ccccc3c2)ccc1O | inactive
CC1=C(C(=O)Nc2ccc(Cl)cc2)C(c2ccco2)NC(=O)N1 (stereo not given) | inactive
CCOC(=O)c1sc2nc(C)nc(Nc3ccc(OC)c(OC)c3)c2c1C | inactive
COc1ccc(C(=O)N2CCC(C(=O)Nc3ccc(C)cc3)CC2)cc1 | 10.3 µM (active)
C/C(=N\NC(=O)CCn1nc(C)cc1C)C(C)(C)C | inactive
Oc1ccc(-c2csc(Nc3cccnc3)n2)cc1 | 29.1 µM (active)
O=c1[nH]c(N2CCOCC2)nc2ccccc12 | inactive
NC(c1csc(NC(=O)Nc2cccc(C(F)(F)F)c2)n1)C1CCCCC1 (stereo not given) | 20.6 µM (active)

Structure (SMILES) | Potency
COc1cc(OC)c(S(=O)(=O)Nc2ccccc2C(=O)O)cc1S(=O)(=O)Nc1ccccc1C(=O)O | inactive
COc1ccc(-c2nc(SCC(=O)N3CCCC3)n[nH]2)cc1 | inactive
C#CCOCCOCCOCCNc1nc(N2CCN(C(=O)[C@H](CCC(=O)O)n3cc(CN)nn3)CC2)nc(N2CCN(C(=O)[C@H](CCC(=O)O)n3cc(CN)nn3)CC2)n1 | inactive
COc1ccc(CC(NC(C)=O)C(=O)N2CCN(C(=O)Nc3cccc(Cl)c3)CC2)cc1OC (stereo not given) | inactive
CCCNC(=O)N1CCC(c2ccc3c(c2)OCO3)CC1 | inactive
CC(C)NC(=S)Nc1cccc2cnccc12 | inactive
Cc1cc(=O)[nH]c(SCc2cc(Cl)ccc2OC(F)F)n1 | inactive
COc1cc(CNCc2ccc(OC)c3ccccc23)cc(OC)c1OC | 11.6 µM (active)
O=C(NNC1=C(C(=O)C(F)(F)F)CCC1)c1ccncc1 | 1.64 µM (active)
CCCCn1c(N)c(N(CC(C)C)C(=O)c2ccc(Br)o2)c(=O)[nH]c1=O | inactive
CC(C)C(=O)Nc1ccc(C(=O)NNC(=O)c2cccs2)cc1 | inactive
O=C(O)C(CCc1ccccn1)c1ccccc1 (stereo not given) | inactive
CCOc1cc(C=NNC(=O)CCCC(=O)NN=Cc2ccc(O)c(OCC)c2)ccc1O | inactive
CCCSc1nc2[nH]ncc2c(=O)[nH]1 | inactive
Cc1ccc(NC(=S)NCCc2ccc(Cl)cc2)c(C)c1 | 18.4 µM (active)
Cc1ccc2[nH]c(=O)c(CN(CC3COCCO3)C(=O)Nc3ccccc3C)cc2c1 (stereo not given) | inactive
Cc1ccc(-n2nc3c(c2NC(=O)CCC2CCCCC2)CS(=O)C3)cc1 (stereo not given) | inactive
COC(=O)Nc1ccc(S(=O)(=O)Nc2cc(OC)nc(OC)n2)cc1 | inactive
CCOc1cc(C(C(=O)NCC2CCCO2)N(C(=O)Cn2nnc3ccccc32)c2cccc(OC)c2)ccc1O (stereo not given) | inactive
Cc1ccc(C)c(S(=O)(=O)Nc2cc(C)on2)c1 | inactive
C=CCn1c(=S)[nH]c2nc3c(cc2c1=O)COC(C)(C)C3 | inactive
CCc1cc(=O)oc2cc(OCC(=O)N3CCCc4ccccc43)ccc12 | inactive
Cc1nnc(SCC(=O)N2CCN(c3ccccc3)CC2)n1-c1ccccc1 | inactive
O=C(C1CCCO1)N1CCN(C(=O)C23CC4CC(CC(C4)C2)C3)CC1 (stereo not given) | inactive

From PubChem BioAssay AID686978 (National Center for Advancing Translational Sciences (NCATS), 2013)
